Consider 34 molecules from PubChem BioAssay (NCATS).

SMILES strings stand for the structures. The source made the active and inactive calls. Calls come from the whole dose curve; as a rule, active = well fitted activation curve with a large enough effect; inconclusive = small, poorly fitted or top-dose-only effect; inactive = flat fitted curve, though single readings scatter.

The assay can be described thus: Confirmation and Secondary Assay for Modulators of Hemoglobin Beta Chain Splicing at IVS2 705 locus (AID 930).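 Note: HeLa cells stably expressing the EGFP-705 splicing reporter.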 As to conditions: HeLa EGFP-705 splicing reporter, GFP fluorescence, 48 h; series mostly up to 46.1 µM. The method, boiled down:
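Splice-correction reporter: EGFP cDNA split by beta-globin intron 2 bearing the 705 mutation, stably in HeLa. Compound incubation 2 days, 37C; fluorescent objects 5-250 µm summed per well.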
In the case of `O=C(O)c1cc(=O)c2ccccc2o1`, the outcome was inactive. With `CC(C)=CCC/C(C)=C/CO`, the call was inactive. In the case of `Cc1onc(-c2ccccc2)c1-c1ccc(S(N)(=O)=O)cc1` it was “inactive”. In the case of `Cc1ccsc1/C=C/C1=NCCCN1C` it was “inactive”; in that of `C=CCSCC1Nc2cc(Cl)c(S(N)(=O)=O)cc2S(=O)(=O)N1` (centres undefined), “inactive”; in that of `CCOC(N)=O`, “inactive”.

On to `O=C(O)c1ccccc1C(=O)Nc1ccc(S(=O)(=O)Nc2nccs2)cc1`, for which the call was inactive. In the case of `Cc1cccc(Nc2ccccc2C(=O)O)c1C` it was “inactive”. The value for `Cc1cc(NC(=O)C2=C(O)c3ccccc3S(=O)(=O)N2C)no1` was “inactive”. Turning to `Nc1ccc(C(=O)Oc2ccccc2)c(O)c1`, the result was inactive. In the case of `O=C(Cn1ccnc1[N+](=O)[O-])NCCO` it was “inactive”; in that of `NC(=O)NC1NC(=O)NC1=O` (centres undefined), “inactive”. The value for `CC1CCc2cc(F)cc3c(=O)c(C(=O)O)cn1c23` (centres undefined) was “inactive”; that for `CCCCC1(COC(=O)CCC(=O)O)C(=O)N(c2ccccc2)N(c2ccccc2)C1=O` was “inactive”; that for `CC(=O)NCc1c(I)c(NC(C)=O)c(I)c(C(=O)O)c1I` was “inactive”.

As for `Cc1cc(O)cc(C)c1Cl`, the molecule was classed as inactive.

In the case of `CC(N)CCCC(C)(C)O` (centres undefined), the molecule was called inactive. Turning to `O=C(O)c1ccccc1OP(=O)(O)O`, the molecule was classed as inactive. For the molecule `NC(=O)c1ccc([N+](=O)[O-])cc1Cl`, the molecule was called inactive. In the case of `Cc1c(NC(C)C)c(=O)n(-c2ccccc2)n1C` it was “inactive”.

In the case of `CCCCCC(C)N` (centres undefined), the outcome was inactive. Regarding `O=C1c2cccc(O)c2C(=O)c2c(O)cccc21`, the call was inactive.

`C[n+]1ccccc1/C=N/O`: the call was inactive. Consider `COc1ccc(NS(=O)(=O)c2ccc(N)cc2)nn1`, for which the molecule was classed as inactive.

For the molecule `CC(=O)Oc1cccc(O)c1`, the outcome was inactive. The value for `C[N+]1(C)CCCC(OC(=O)C(O)(c2ccccc2)c2ccccc2)C1` (centres undefined) was “inactive”; that for `NC(N)=NCCN1CCCCCCC1` was “inactive”; that for `CCN(CC)CCOC(=O)C(c1ccccc1)c1ccccc1` was “inactive”. On to `Cc1c(NC(=O)c2cccnc2)c(=O)n(-c2ccccc2)n1C`, for which the outcome was inactive. The value for `CCS(=O)(=O)CCn1c([N+](=O)[O-])cnc1C` was “inactive”; that for `CN1C(C)(C)CCCC1(C)C` was “inactive”; that for `NS(=O)(=O)c1cc2c(cc1C(F)(F)F)NCNS2(=O)=O` was “inactive”.

On to `CN1CCCN=C1COC(=O)C(O)(c1ccccc1)C1CCCCC1` (centres undefined), for which the molecule was classed as inactive. In the case of `Cn1c([N+](=O)[O-])cnc1COC(N)=O` it was “inactive”.
